Test results: PubChem BioAssay
Values joined by “and” are separate entries in the source; they are usually repeats but may differ in a detail not shown here. Identical values can stand only once. Results filed as inconclusive are left out. Active and inactive are the calls of the source.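 How the source made its calls, unless noted: active means normalized viability below 100% at a tested concentration; inactive means the rest.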

Experiments:
[1] = P. berghei load reduction in hepatocytes – cell-based, HepG2, luciferase luminescence, HepG2 viability, primary screen (AID 624349; in the data active means parasite load remaining mostly below about 12%, no sharp cut-off; inactive means mostly above about 10%;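 further: 100% = mean of DMSO negative control wells on the same plate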); conditions: P. berghei liver stage in HepG2, luciferase luminescence, concentration not given here; parasite load remaining: stronger effect = lower value; viability: measured here: HepG2 viability without parasites
[2] = Wnt pathway potentiators raising nuclear beta-catenin – imaging, WNT3A-conditioned medium, mouse C2C12, NPC library, primary screen (AID 1117326; in the data active means nuclear beta-catenin stimulation mostly above about 4.2%, no sharp cut-off; inactive means mostly below about 10%); conditions: stronger effect = higher value
[3] = stimulators of insulin release from INS-1E, primary screen, cell-based, 5 mM glucose, NPC library (AID 1117329;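 active means compound raises insulin release from rat beta cells at 5 mM glucose, no numeric limit stated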); conditions: rat INS-1E insulin secretion, at 10 µM, stronger effect = higher value
[4] = growth inhibition of GSK3B-pretreated HCT116 cells – cell-based, CellTiter-Glo, 0.2 to 20 µM (AID 1117336;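 active means compounds lowering colon cancer cell viability after pretreatment blocking the GSK3B kinase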); conditions: HCT116 viability after GSK3B inhibitor, at 20 µM, stronger effect = higher value
[5] = inhibition of endothelial tube formation, primary screen, imaging, VEGF stimulated, CD31 staining, tube area, NPC library (AID 1117340;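 active means compound that reduces growth-factor-driven endothelial tube area in a mixed cell culture, no cutoff stated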); conditions: VEGF-stimulated ADSC/ECFC co-culture, at 10 µM, stronger effect = higher value
[6] = GLP1 release stimulators, primary, NCI-H716, NPC library (AID 1117341;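 active means compound raises GLP1 secretion from the human gut endocrine cells, with no numeric limit stated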); conditions: NCI-H716 cells, at 10 µM, stronger effect = higher value
[7] = HCT116 colon cancer cell growth inhibition, primary screen, CellTiter-Glo luminescence, NPC library (AID 1117342;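 active means compounds that lower survival of HCT116 colon cancer cells in the luminescence readout, no numeric limit stated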); conditions: at 20 µM (top of the series)
[8] = reduced SW480 viability measured with CellTiter-Glo, NPC library, primary (AID 1117343;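 active means compounds that lower viability of the colon cancer cells in the luminescence readout, with no numeric limit stated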); conditions: CellTiter-Glo luminescence; at 20 µM (top of the series) unless noted
[9] = NPC library primary testing for decreased DLD-1 cell viability via CellTiter-Glo (AID 1117346;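 active means compounds that lower survival of DLD-1 colon cancer cells in the luminescence readout, no cutoff given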); conditions: DLD-1 viability, CellTiter-Glo luminescence; at 20 µM (top of the series)
[10] = system: Aerobactin synthetase IucA (Klebsiella pneumoniae); experiment: inhibition of K. pneumoniae IucA enzyme – biochemical, Tocris library, absorbance (AID 1345561; call rule not given here;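 further: 100% = enzyme without compound and 0% = no enzyme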); conditions: purified IucA enzyme assay, absorbance (OD) read-out; stronger effect = lower value;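 tested at 8 µM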
[11] = MELAS cybrid and Rieske KO viability enhancers – cell-based, MELAS cybrids, Rieske KO mouse fibroblasts, CellTiter-Glo, primary screen (AID 1508586;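 active means mean z-score across replicates of 1.96 or higher in either the MELAS or the Rieske mutant cell line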;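 further: z relative to plate mean and SD of compound and empty wells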); conditions: low glucose
[12] = galactose survival enhancers in mitochondrial complex I cybrids – cell-based, galactose medium, ATP luminescence, primary screen (AID 1645843;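 active means z-score of at least 1.8 in each of two replicates, scored against plate mean and spread of sample wells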;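 further: positive z means more ATP and so rescue of galactose-driven cybrid death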); conditions: complex I mutant cybrid cells, 72 h, stronger effect = higher value
[13] = viability loss with induced miR-34 in A549 – imaging, A549 dox-inducible miR-34, nuclei and caspase counts, primary screen (AID 1347080;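 active means compounds whose cell count with miR-34 switched on is under 0.7 times the count with it off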); conditions: A549 miR-34 inducible, Hoechst nuclei count, 48 h
[14] = viability loss in pontine glioma line – cell-based, SU-DIPG-XVII, MIPE5.0, CellTiter-Glo, qHTS, dose response (AID 1347060; cut-off not given, nearly all actives have AC50 up to about 26 µM;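 further: cells exposed to compound for 48 hours before viability readout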); conditions: CellTiter-Glo ATP luminescence
[15] = viability loss in pontine glioma line – cell-based, SU-DIPG-XIII, MIPE4.0, CellTiter-Glo, qHTS, dose response (AID 1347061; cut-off not given, nearly all actives have AC50 up to about 37 µM;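 further: cells exposed to compound for 48 hours before readout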); conditions: CellTiter-Glo ATP luminescence
[16] = viability loss in pontine glioma line – cell-based, SU-DIPG-IV, MIPE4.0, CellTiter-Glo, qHTS, dose response (AID 1347063; cut-off not given, nearly all actives have AC50 up to about 30 µM;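 further: compound exposure lasted 48 hours before the viability readout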); conditions: CellTiter-Glo ATP luminescence
[17] = growth inhibition of DIPG cells – cell-based, MIPE5.0 library, qHTS (AID 1347068; cut-off not given, nearly all actives have IC50 up to about 30 µM;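 further: cells exposed to compound for 48 hours before viability readout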); conditions: SU-DIPG-XXV viability
[18] = drug combination growth inhibition, ovarian cancer – cell-based, oncology-focused library, rucaparib conditional, profiling panel (AID 1508598); conditions: patient-derived ovarian cancer cells, CellTiter-Glo viability, 144 h, stronger effect = lower value
[19] = MELAS cybrid survival, CellTiter-Glo 48 h, stronger effect = higher value
[20] = Rieske KO mouse fibroblast survival, CellTiter-Glo 72 h
[21] = stronger effect = lower value, cell number ratio, induced over uninduced
[22] = measured here: relative caspase fold change +Dox/-Dox
[23] = measured here: total cells with miR-34 induction, stronger effect = lower value
[24] = measured here: total cells without miR-34 induction

CNCCC(Oc1ccccc1OC)c1ccccc1 (stereo unspecified)
0.5%: nuclear beta-catenin stimulation ([2]; stimulation, at 2 µM)
99.6% and 98.5%: viability [1]
inactive: parasite load remaining [1] 99.2% and 34.1% | nuclear beta-catenin stimulation ([2]; at 10 µM) -0.2% | insulin secretion stimulation [3] 8% | viability decrease [4] -108% | tube area decrease [5] 0.4% | GLP1 secretion stimulation [6] 1.3% | inhibition of viability [7] 1.93% | viability decrease (inhibition) [8] 16.6% | viability decrease (inhibition) [9] -38.2% | remaining activity [10] 107% | z-score [11, 19] -0.579 and 0.865 | z-score [12] -0.245 and -0.495 and 0.12
-0.0039 and 1.57: z-score [11, 20]

NC(=O)n1c(O)c(C(=O)c2cccs2)c2cc(Cl)ccc21
active: viability decrease [4] 106% | tube area decrease [5] 58.6% | inhibition of viability [7] 102% | viability decrease (inhibition) [8] 128% | viability decrease (inhibition) [9] 97.5%
-0.7%: nuclear beta-catenin stimulation ([2]; stimulation, at 2 µM)
inactive: nuclear beta-catenin stimulation ([2]; at 10 µM) -0.2% | insulin secretion stimulation [3] 0.2% | GLP1 secretion stimulation [6] -0.5% | remaining activity [10] 121% | fold change [13, 21] 0.969 | z-score [12] -0.475
7020: cell count [13, 23]
1.95: fold change [13, 22]
7250: cell count [13, 24]

O=C(NOCC1CC1)c1ccc(F)c(F)c1Nc1ccc(I)cc1Cl
0.299: z-score [11, 20]
inactive: nuclear beta-catenin stimulation ([2]; at 10 µM) 1.5% | insulin secretion stimulation [3] -0.4% | viability decrease [4] 43.3% | GLP1 secretion stimulation [6] 9.6% | fold change [13, 21] 1.1 | z-score [11, 19] -0.582 | viability ([18]; at 0.000305 µM, OCI-C5x cells, with rucaparib 10 µM, 100% = cells with rucaparib alone) 116% | viability ([18]; at 0.000305 µM, OCI-C5x cells, without rucaparib) 119% | viability ([18]; at 0.000305 µM, OCI-P5x cells, with rucaparib 20 µM, 100% = cells with rucaparib alone) 142% | viability ([18]; at 0.000305 µM, OCI-P5x cells, without rucaparib) 100% | viability ([18]; at 0.00122 µM, OCI-C5x cells, with rucaparib 10 µM, 100% = cells with rucaparib alone) 112% | viability ([18]; at 0.00122 µM, OCI-C5x cells, without rucaparib) 120% | viability ([18]; at 0.00122 µM, OCI-P5x cells, with rucaparib 20 µM, 100% = cells with rucaparib alone) 135% | viability ([18]; at 0.00122 µM, OCI-P5x cells, without rucaparib) 109% | viability ([18]; at 0.00488 µM, OCI-C5x cells, with rucaparib 10 µM, 100% = cells with rucaparib alone) 123% | viability ([18]; at 0.00488 µM, OCI-C5x cells, without rucaparib) 118% | viability ([18]; at 0.00488 µM, OCI-P5x cells, with rucaparib 20 µM, 100% = cells with rucaparib alone) 126% | viability ([18]; at 0.0195 µM, OCI-C5x cells, with rucaparib 10 µM, 100% = cells with rucaparib alone) 115% | viability ([18]; at 0.0195 µM, OCI-C5x cells, without rucaparib) 127% | viability ([18]; at 0.0195 µM, OCI-P5x cells, with rucaparib 20 µM, 100% = cells with rucaparib alone) 122% | viability ([18]; at 0.0195 µM, OCI-P5x cells, without rucaparib) 107% | viability ([18]; at 0.0781 µM, OCI-C5x cells, with rucaparib 10 µM, 100% = cells with rucaparib alone) 121% | viability ([18]; at 0.0781 µM, OCI-C5x cells, without rucaparib) 111% | viability ([18]; at 0.0781 µM, OCI-P5x cells, with rucaparib 20 µM, 100% = cells with rucaparib alone) 124% | viability ([18]; at 0.0781 µM, OCI-P5x cells, without rucaparib) 110% | viability ([18]; at 0.313 µM, OCI-C5x cells, with rucaparib 10 µM, 100% = cells with rucaparib alone) 121% | viability ([18]; at 0.313 µM, OCI-C5x cells, without rucaparib) 119% | viability ([18]; at 0.313 µM, OCI-P5x cells, with rucaparib 20 µM, 100% = cells with rucaparib alone) 106% | viability ([18]; at 1.25 µM, OCI-C5x cells, with rucaparib 10 µM, 100% = cells with rucaparib alone) 104% | viability ([18]; at 1.25 µM, OCI-C5x cells, without rucaparib) 117% | viability ([18]; at 5 µM, OCI-C5x cells, without rucaparib) 116%
2940: cell count [13, 24]
active: tube area decrease [5] 104% | inhibition of viability [7] 87.4% | viability decrease (inhibition) [8] 133% | viability decrease (inhibition) [9] 92.4% | AC50 [14] 2.35 µM | AC50 [15] 11.8 µM | AC50 [16] 20.9 µM | IC50 [17] 13.2 µM | viability ([18]; at 0.00488 µM, OCI-P5x cells, without rucaparib) 97.9% | viability ([18]; at 0.313 µM, OCI-P5x cells, without rucaparib) 92.7% | viability ([18]; at 1.25 µM, OCI-P5x cells, with rucaparib 20 µM, 100% = cells with rucaparib alone) 87.2% | viability ([18]; at 1.25 µM, OCI-P5x cells, without rucaparib) 90.5% | viability ([18]; at 5 µM, OCI-C5x cells, with rucaparib 10 µM, 100% = cells with rucaparib alone) 87.6% | viability ([18]; at 5 µM, OCI-P5x cells, with rucaparib 20 µM, 100% = cells with rucaparib alone) 61% | viability ([18]; at 5 µM, OCI-P5x cells, without rucaparib) 63.3%
1.7%: nuclear beta-catenin stimulation ([2]; stimulation, at 2 µM)
0.574: fold change [13, 22]
3240: cell count [13, 23]
